The text below walks through data of ChEMBL document CHEMBL3988442, “University of Dundee, Small-Polar-MMV Screening Library” (2021).

Common to all, as to parameters: scale not given: direction of the effect not stated beside the values
Assay [1] has as its target Protein translocase subunit SecA (Escherichia coli (strain K12)) (UniProt P10408). Put plainly: Assay to Identify E. coli SecA ATPase Inhibitors. Type of assay: functional. To be noted: 30 µM.
Assay [2] deals with T1, Ubiquitin-activating enzyme e1, putative (Leishmania donovani (strain BPK282A1)) (UniProt E9BSI1).
T1 sequence (whole entry): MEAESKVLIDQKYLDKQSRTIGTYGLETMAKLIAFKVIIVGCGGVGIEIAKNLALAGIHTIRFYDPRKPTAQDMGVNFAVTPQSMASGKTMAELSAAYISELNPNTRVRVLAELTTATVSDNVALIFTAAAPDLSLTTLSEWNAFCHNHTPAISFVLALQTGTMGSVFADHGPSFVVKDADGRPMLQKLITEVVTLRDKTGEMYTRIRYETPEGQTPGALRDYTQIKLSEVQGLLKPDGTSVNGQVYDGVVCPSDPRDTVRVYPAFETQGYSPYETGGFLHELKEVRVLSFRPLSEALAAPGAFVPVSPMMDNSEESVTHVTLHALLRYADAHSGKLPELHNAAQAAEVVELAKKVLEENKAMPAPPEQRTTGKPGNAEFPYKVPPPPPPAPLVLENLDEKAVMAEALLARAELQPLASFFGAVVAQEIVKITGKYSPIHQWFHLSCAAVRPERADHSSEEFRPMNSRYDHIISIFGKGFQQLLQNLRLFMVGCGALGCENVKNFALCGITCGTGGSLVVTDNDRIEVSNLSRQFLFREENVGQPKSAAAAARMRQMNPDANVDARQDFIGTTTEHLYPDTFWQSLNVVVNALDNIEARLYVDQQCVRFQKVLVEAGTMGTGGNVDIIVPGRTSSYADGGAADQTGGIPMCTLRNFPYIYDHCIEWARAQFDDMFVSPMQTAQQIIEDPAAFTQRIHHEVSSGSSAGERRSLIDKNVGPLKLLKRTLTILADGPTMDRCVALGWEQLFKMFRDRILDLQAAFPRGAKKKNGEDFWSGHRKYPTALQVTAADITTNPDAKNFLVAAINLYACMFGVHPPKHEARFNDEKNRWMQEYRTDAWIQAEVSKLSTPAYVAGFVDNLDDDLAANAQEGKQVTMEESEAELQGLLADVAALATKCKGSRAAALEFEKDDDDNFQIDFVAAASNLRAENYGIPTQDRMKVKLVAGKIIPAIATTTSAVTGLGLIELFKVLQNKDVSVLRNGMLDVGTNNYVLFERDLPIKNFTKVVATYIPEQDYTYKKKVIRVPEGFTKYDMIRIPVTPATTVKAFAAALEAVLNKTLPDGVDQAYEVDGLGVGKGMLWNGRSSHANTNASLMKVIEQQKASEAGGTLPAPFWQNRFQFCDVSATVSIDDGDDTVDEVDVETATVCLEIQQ
Put plainly: Leishmania donovani Ubiquitin Activating Enzyme (LdE1). Type of assay: functional. To be noted: 30 µM.

For assay [3], the target named is AMP-activated protein kinase, AMPK (Homo sapiens) (UniProt P54646+O43741+P54619+Q9UGJ0+Q9Y478+Q13131+Q9UGI9). Put plainly: AMP-dependent Kinase enzyme assay. An in vitro enzyme assay that detects ADP turnover that is directly proportional to AMPK activity. This uses naive AMPK that is activated during the assay with MK-8722. The settings on record: 30 µM. Type of assay: functional.

The target of assay [4] is Sialic acid-binding Ig-like lectin 9 (Homo sapiens) (UniProt Q9Y336). Put plainly: Hs-Siglec9 ALPHAscreen SOP 20170721. To be noted: 10 µM. In general terms: In Alpha technology, singlet oxygen from a donor bead excites a nearby acceptor bead.
In another assay the test system is Trypanosoma cruzi. Put plainly: Trypanosoma cruzi phosphomannomutase and mannose-1-phosphate guanylyltransferase assay. To be noted: 10 µM. In kind it is functional.
The target of assay [5] is T2, Arginase-2, mitochondrial (Homo sapiens) (UniProt P78540).
T2 sequence (whole entry): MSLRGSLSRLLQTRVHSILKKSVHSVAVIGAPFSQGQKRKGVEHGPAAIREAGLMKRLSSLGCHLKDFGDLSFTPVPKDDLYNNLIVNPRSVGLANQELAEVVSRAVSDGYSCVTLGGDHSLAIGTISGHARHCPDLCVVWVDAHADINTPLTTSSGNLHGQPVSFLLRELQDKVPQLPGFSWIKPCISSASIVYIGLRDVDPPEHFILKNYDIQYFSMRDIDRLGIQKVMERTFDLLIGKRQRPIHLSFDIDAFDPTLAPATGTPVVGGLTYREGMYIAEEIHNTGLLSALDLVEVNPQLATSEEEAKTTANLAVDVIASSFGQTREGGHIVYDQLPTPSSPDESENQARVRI
Put plainly: in vitro enzyme assay to detect the production of urea directly proportional to the activity of Arginase II. Note: in the data most compounds retested in dose-response had high values. Type of assay: functional. The settings on record: 33.3 µM.

In assay [6] the target is T3, Proteasome subunit beta (Trypanosoma cruzi) (UniProt O96673).
T3 sequence (whole entry): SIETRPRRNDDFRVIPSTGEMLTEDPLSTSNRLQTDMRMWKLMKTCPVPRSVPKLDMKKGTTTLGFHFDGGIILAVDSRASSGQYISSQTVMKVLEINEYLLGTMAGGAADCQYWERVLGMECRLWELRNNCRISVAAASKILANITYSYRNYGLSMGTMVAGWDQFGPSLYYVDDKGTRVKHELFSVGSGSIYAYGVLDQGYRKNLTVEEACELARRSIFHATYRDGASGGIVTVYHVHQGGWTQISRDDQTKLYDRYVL
Put plainly: Trypanosoma cruzi proteasome chymotrypsin-like activity (TcProtChymo) assay. Note: in the data most compounds retested in dose-response had high values. Type of assay: functional. The settings on record: 9.37 µM.

The species named for a further assay is Homo sapiens. Put plainly: To identify inhibition of the IFN signalling (Jak-Stat) pathway via expression of an eGFP reporter gene under the control of an IFN-stimulated response element (ISRE) containing MxA promoter. To be noted: 30 µM. In kind it is functional. (In general: In a reporter assay the amount or activity of a reporter protein is the signal.)

In assay [7] the target is T4, Tyrosyl-tRNA synthetase, putative (Trypanosoma cruzi (strain CL Brener)) (UniProt Q4DSP6).
T4 sequence (whole entry): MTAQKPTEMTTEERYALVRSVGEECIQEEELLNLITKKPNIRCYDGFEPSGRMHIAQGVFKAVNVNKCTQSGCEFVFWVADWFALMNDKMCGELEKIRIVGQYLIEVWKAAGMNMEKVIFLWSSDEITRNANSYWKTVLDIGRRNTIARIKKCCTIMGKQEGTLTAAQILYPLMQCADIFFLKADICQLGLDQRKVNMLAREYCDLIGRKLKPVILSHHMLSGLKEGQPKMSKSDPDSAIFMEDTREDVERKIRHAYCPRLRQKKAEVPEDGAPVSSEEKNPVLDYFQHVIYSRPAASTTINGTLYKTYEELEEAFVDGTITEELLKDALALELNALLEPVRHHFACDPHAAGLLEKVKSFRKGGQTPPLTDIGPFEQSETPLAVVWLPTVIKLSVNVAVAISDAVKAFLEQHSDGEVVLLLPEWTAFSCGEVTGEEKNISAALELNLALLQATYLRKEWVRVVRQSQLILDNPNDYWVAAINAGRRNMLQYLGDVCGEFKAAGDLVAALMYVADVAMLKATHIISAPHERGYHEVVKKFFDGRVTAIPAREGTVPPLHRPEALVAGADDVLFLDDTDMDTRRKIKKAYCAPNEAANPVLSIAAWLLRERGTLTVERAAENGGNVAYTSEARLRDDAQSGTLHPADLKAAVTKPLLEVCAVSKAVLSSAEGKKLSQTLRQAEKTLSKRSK
Put plainly: Trypanosoma cruzi tyrosyl tRNA synthetase (TcYRS) _High Tyrosine SOP. Note: in the data most compounds retested in dose-response had high values. In kind it is functional. To be noted: 30 µM.

The target of assay [8] is T4, Tyrosyl-tRNA synthetase, putative (Trypanosoma cruzi (strain CL Brener)). Put plainly: Trypanosoma cruzi tyrosyl tRNA synthetase (TcYRS) SOP. The settings on record: 30 µM. Type of assay: functional.
The target in assay [9] is Chromo domain-containing protein 1 (Saccharomyces cerevisiae (strain ATCC 204508 / S288c) (Baker's yeast)) (UniProt P32657). Put plainly: ScCHD-1 Enzyme Inhibition Assay. Note: in the data most compounds retested in dose-response had high values. In kind it is functional. To be noted: 30 µM.

For some of these results: Entries with a potency or affinity are not part of this list.

Chain of Chromo domain-containing protein 1 (Saccharomyces cerevisiae (strain ATCC 204508 / S288c) (Baker's yeast)) (P32657 whole entry, the tested form may be a part): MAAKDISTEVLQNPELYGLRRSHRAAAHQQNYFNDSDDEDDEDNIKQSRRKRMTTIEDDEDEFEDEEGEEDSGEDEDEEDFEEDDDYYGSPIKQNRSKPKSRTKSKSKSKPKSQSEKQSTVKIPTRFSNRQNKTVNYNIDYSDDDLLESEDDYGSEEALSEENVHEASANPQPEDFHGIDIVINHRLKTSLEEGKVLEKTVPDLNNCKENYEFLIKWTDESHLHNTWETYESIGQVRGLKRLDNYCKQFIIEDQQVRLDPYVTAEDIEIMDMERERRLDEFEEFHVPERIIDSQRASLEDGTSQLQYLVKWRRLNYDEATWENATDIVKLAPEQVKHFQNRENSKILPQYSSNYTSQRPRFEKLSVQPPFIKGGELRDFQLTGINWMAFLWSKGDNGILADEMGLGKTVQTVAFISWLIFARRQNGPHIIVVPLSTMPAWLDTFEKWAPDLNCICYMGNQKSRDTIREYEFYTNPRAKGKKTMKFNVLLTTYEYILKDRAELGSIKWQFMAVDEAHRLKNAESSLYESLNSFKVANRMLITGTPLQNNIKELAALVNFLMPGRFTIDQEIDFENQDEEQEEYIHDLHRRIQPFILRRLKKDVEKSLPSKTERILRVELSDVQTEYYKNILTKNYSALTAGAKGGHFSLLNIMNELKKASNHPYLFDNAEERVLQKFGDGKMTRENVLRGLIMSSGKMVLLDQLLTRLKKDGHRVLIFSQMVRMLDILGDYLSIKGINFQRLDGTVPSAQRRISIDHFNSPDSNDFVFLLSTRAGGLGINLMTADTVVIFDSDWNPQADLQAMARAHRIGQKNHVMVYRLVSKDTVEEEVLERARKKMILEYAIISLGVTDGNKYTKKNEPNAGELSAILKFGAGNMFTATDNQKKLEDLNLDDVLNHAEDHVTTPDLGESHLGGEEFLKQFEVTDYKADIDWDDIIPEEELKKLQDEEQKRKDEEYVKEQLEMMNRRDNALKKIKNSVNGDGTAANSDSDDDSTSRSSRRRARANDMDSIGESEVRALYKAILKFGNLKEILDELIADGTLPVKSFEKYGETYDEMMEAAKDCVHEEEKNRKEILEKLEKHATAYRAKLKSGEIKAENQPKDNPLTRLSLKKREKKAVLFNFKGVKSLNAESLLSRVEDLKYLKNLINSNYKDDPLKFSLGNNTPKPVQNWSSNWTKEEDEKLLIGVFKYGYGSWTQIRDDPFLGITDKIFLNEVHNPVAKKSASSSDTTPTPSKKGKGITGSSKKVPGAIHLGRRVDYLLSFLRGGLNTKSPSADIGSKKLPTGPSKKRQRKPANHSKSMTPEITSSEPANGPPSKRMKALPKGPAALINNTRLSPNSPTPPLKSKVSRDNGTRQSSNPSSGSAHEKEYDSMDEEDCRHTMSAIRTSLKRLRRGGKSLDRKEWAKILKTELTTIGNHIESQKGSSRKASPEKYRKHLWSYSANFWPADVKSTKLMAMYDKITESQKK
Chain of Protein translocase subunit SecA (Escherichia coli (strain K12)) (P10408 whole entry): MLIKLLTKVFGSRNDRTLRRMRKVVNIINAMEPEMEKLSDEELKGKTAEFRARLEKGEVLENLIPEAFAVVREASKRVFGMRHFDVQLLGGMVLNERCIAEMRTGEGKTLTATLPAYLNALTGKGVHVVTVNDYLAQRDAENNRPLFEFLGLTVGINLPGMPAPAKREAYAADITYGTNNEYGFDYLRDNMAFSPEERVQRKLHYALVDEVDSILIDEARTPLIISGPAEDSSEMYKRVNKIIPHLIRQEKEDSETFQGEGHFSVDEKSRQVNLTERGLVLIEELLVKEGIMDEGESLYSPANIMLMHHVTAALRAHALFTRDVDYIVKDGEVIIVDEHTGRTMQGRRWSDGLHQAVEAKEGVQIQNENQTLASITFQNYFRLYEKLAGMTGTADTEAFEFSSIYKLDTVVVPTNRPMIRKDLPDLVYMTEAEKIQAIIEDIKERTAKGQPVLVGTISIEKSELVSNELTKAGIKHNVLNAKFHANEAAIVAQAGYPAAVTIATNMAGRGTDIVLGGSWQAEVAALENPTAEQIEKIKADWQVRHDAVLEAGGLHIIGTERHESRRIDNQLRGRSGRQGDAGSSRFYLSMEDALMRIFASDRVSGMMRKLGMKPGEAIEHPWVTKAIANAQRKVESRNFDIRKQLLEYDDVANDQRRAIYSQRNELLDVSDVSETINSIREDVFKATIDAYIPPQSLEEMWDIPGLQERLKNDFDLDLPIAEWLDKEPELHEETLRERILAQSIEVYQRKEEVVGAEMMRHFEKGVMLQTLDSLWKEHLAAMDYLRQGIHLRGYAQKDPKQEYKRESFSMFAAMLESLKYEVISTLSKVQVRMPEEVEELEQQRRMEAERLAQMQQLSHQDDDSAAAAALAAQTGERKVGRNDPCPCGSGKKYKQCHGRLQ
Chain of Sialic acid-binding Ig-like lectin 9 (Homo sapiens) (Q9Y336 whole entry): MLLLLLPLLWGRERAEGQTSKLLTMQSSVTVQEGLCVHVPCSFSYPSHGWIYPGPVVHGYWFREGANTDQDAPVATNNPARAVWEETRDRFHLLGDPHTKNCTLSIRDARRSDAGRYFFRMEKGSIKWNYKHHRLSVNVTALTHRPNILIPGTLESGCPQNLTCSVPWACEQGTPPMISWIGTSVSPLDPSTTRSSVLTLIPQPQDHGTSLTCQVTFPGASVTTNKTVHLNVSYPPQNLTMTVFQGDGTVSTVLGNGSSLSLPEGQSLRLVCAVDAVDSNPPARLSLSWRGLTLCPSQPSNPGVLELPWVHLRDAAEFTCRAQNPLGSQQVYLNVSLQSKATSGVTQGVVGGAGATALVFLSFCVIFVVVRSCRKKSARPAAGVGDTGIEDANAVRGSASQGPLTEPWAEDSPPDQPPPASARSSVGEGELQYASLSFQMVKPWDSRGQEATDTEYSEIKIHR

On to `Cc1nnc2n1CCN(Cc1ncc(-c3ccc(Cl)cc3)o1)C2`, for which the Percent Effect in assay [1] is -5%; in assay [2], -18.4%; in assay [3], 8.78%; in assay [4], 14.6%; in the assay with Trypanosoma cruzi, 3.38%; in assay [5] it was 2.3%. Also, the Percent Effect in assay [6] was -0.167%; in the assay filed under Homo sapiens, 7.71%; in assay [7] it was 5.39%; in [8], 7.32%; in [9], -5.79%.
For the molecule `CN1C(=O)C(C)(C)COc2cc(NS(=O)(=O)c3ccccc3)ccc21`, the Percent Effect in assay [1] is -2.86%; in assay [2], 8.22%; in assay [3], -14%; in assay [4], 10.6%; in the assay on Trypanosoma cruzi it was -0.979%; in assay [5] it was 2.27%. The Percent Effect in [6] was 14.2%; in the assay filed under Homo sapiens, 46.6%; in assay [7], -8.6%; in [8], 12.5%; in [9], -7.69%.
Regarding `Cc1cc(NC(=O)CN2CCn3c(nnc3C3CC3)C2)n(C)n1`, the Percent Effect in assay [1] is -3.7%; in assay [2], -5.26%; in assay [3], 11.5%; in assay [4], -1.43%; in the assay with Trypanosoma cruzi, -4.7%; in assay [5], 0%. For the same molecule, the Percent Effect is 4.84% in assay [6]; 21.3% in the assay listed under Homo sapiens; -0.49% in assay [7]; 0% in assay [8]; 3.45% in [9].
Take `COc1cccc(C2CC(=O)Nc3nc(N4CCOCC4)sc32)c1OC` (stereo unspecified): the Percent Effect in assay [1] was 63.9%; in [2], 42.1%; in assay [3], 16%; in [4], 0.0251%; with Trypanosoma cruzi, -0.487%; in assay [5], 21.3%. In addition, the Percent Effect was 18.1% in [6]; -7.88% in the assay listed under Homo sapiens; 5.32% in assay [7]; 10.4% in assay [8]; -8.79% in assay [9].
As for `Cc1c(C(=O)NC(CN2CCCC2=O)c2ccccc2)cnn1C` (stereo unspecified), the Percent Effect in assay [1] is 0.252%; in assay [2], 10.5%; in assay [3], 1.96%; in assay [4] it was -5.31%; with Trypanosoma cruzi, -4.7%; in [5] it was 6.9%. In addition, the Percent Effect in assay [6] is 7.69%; in the assay filed under Homo sapiens, 19%; in assay [7], 3.43%; in [8] it was 9.76%; in assay [9], -6.11%.
Turning to `O=C(COCc1nc(-c2ccncc2)no1)N1CCCC1`, the Percent Effect was -2.71% in assay [1]; 10.4% in assay [2]; 5.42% in assay [3]; 6.86% in [4]; 4.42% with Trypanosoma cruzi; -110% in assay [5]. Further, the Percent Effect is 7.32% in assay [6]; -13.8% in the assay filed under Homo sapiens; 5.38% in [7]; 13.6% in assay [8]; -4.16% in assay [9].
Take `Brc1cc2c(cc1CN1CCC(N3CCCCC3)CC1)OCCO2`: the Percent Effect is -3.24% in [1]; -1.39% in assay [2]; -9.98% in [3]; -5.8% in [4]; -0.291% in the assay with Trypanosoma cruzi; 5.74% in [5]. For the same molecule, the Percent Effect in assay [6] was 10.7%; in the assay listed under Homo sapiens, 2.68%; in assay [7] it was 5.26%; in assay [8], 10.3%; in assay [9], -2.58%.
Consider `CC(C)OCc1ncn2c1CN(Cc1ccc(F)cc1)CCC2`, for which the Percent Effect in [1] is -4.79%; in assay [2], 8.11%; in [3], 2.07%; in [4], 2.94%; with Trypanosoma cruzi, -4.79%; in assay [5], -6.05%. The Percent Effect in assay [6] is 22%; in the assay filed under Homo sapiens, -10.1%; in assay [7] it was 3.24%; in assay [8], 12.8%; in assay [9], -0.808%.
On to `O=C(NCCc1ccccc1)C1CCC(Cn2cnnn2)CC1` (stereo unspecified), for which the Percent Effect was -0.876% in assay [1]; -4% in [2]; 1.1% in assay [3]; 6.93% in [4]; -1.77% in the assay on Trypanosoma cruzi; -4.4% in assay [5]. For the same molecule, the Percent Effect in assay [6] was 3.88%; in the assay filed under Homo sapiens, -9.79%; in assay [7], 2.12%; in assay [8], 5.13%; in [9], 2.05%.
`COCCN(Cc1ccc(F)cc1Cl)C(=O)c1ccncc1`: the Percent Effect was -1.67% in [1]; -1.39% in assay [2]; -3.11% in [3]; 0.447% in [4]; 0.486% in the assay on Trypanosoma cruzi; -1.32% in [5]. Besides, the Percent Effect in assay [6] was 5.09%; in the assay listed under Homo sapiens it was 0.399%; in assay [7], -1.05%; in assay [8], 0%; in assay [9] it was -1.32%.
As to `Cc1nccc(C(=O)N2CCCN(Cc3cnn(C(C)C)c3)CC2)n1`, the Percent Effect is -7.35% in [1]; -8.11% in assay [2]; 0.58% in assay [3]; 14.6% in [4]; -2.93% with Trypanosoma cruzi; -0.833% in assay [5]. Besides, the Percent Effect in assay [6] worked out at 7.35%; in the assay listed under Homo sapiens, 1.24%; in assay [7], 5.94%; in [8], 11%; in [9] it was 6.2%.
